According to PubChem BioAssay (NCI):
About 79,000 compounds went through this panel and 15% of them were active in at least one assay; those are over-represented in the sample as a whole. Values without a mark were called inactive. The source made the active and inactive calls. Cut-off read from the data, not from the text of the source: active = growth inhibition above about 70%; inactive = the rest.

What was measured:
[1] = NCI Yeast Anticancer Drug Screen. Data for the rad52 strain (AID 147);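 note: 0% = growth of vehicle-treated control cultures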; conditions: S. cerevisiae rad52 mutant growth inhibition, active compounds read high
Outline: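 The repair-mutant yeast strain was incubated with compounds, then growth was read and inhibition derived relative to vehicle.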

[2] = NCI Yeast Anticancer Drug Screen. Data for the wt1 strain (AID 149);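 note: 0% = growth of vehicle-treated wt1 cultures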; conditions: S. cerevisiae wt1 strain (SPY 50644) growth inhibition, active compounds read high
Outline: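 wt1 yeast, compound-treated; % growth inhibition vs vehicle control.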

[3] = NCI Yeast Anticancer Drug Screen. Data for the rad50EPP+ strain (AID 151);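 note: 0% = growth of vehicle-treated control cultures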; conditions: S. cerevisiae rad50 mutant strain, active compounds read high
Outline: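 Vehicle-normalised growth inhibition; rad50EPP+ yeast strain, altered in DNA damage repair, compound-treated.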

[4] = NCI Yeast Anticancer Drug Screen. Data for the mgt1 strain (AID 153); conditions: S. cerevisiae mgt1 mutant growth inhibition, active compounds read high
Outline: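 Vehicle-normalized growth inhibition is determined in mgt1 yeast, a strain selected for a defined alteration in DNA repair or cell cycle control.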

[5] = NCI Yeast Anticancer Drug Screen. Data for the rad50 strain (AID 155);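 note: 0% = growth of vehicle-only cultures of the same strain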; conditions: S. cerevisiae rad50 strain growth inhibition, active compounds read high
Outline: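 Genetically altered yeast (DNA repair pathway); compound treatment; growth inhibition vs vehicle ctrl.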

[6] = NCI Yeast Anticancer Drug Screen. Data for the mec2-1 strain (AID 157); conditions: S. cerevisiae mec2-1 strain, active compounds read high
Outline: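 Mutant yeast (mec2-1) grown with compound; growth inhibition relative to vehicle control reported.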

[7] = NCI Yeast Anticancer Drug Screen. Data for the rad14 strain (AID 159);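 note: 0% = growth of vehicle-treated control cultures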; conditions: S. cerevisiae rad14 strain growth inhibition, active compounds read high
Outline: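 Test compounds were applied to a repair-deficient yeast strain. Its growth was then compared with that of cultures given vehicle alone, and inhibition was expressed relative to those controls.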

[8] = NCI Yeast Anticancer Drug Screen. Data for the sgs1 mgt1 strain (AID 161);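 note: 0% = growth of cultures given vehicle only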; conditions: S. cerevisiae sgs1 mgt1 strain, active compounds read high
Outline: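 Percent growth inhibition was derived by comparing compound-exposed mutant yeast with vehicle-exposed cultures. The strain carries alterations in DNA damage repair.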

[9] = NCI Yeast Anticancer Drug Screen. Data for the CLN2oe strain (AID 163);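 note: 0% = growth of vehicle-only control cultures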; conditions: S. cerevisiae CLN2oe strain, active compounds read high
Outline: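 Compounds are applied to yeast harbouring a defined cell-cycle control change; reduced growth compared with vehicle-treated controls gives the value.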

[10] = NCI Yeast Anticancer Drug Screen. Data for the cln2 rad14 strain (AID 165);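 note: 0% = growth equal to vehicle treated cultures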; conditions: S. cerevisiae cln2 rad14 strain, active compounds read high
Outline: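 Readout is yeast growth inhibition versus vehicle-treated controls, using a strain with cln2 and rad14 alterations exposed to compound.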

[11] = NCI Yeast Anticancer Drug Screen. Data for the bub3 strain (AID 167); conditions: S. cerevisiae bub3 mutant strain, active compounds read high
Outline: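 Yeast carrying a defined mutation is treated with each compound, and growth is compared with that of vehicle-exposed cells to give inhibition.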

[12] = NCI Yeast Anticancer Drug Screen. Data for the wt2 strain (AID 169);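 note: 0% = growth of vehicle-treated yeast cultures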; conditions: S. cerevisiae wt2 strain growth inhibition, active compounds read high
Outline: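 Against vehicle-treated controls, the growth of yeast exposed to each compound was compared, and the inhibition was recorded.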

[13] = NCI Yeast Anticancer Drug Screen. Data for the mlh1 strain (AID 171);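 note: 0% = growth of vehicle-treated control cultures of the same strain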; conditions: S. cerevisiae mlh1 strain growth inhibition, active compounds read high
Outline: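 Measured: yeast growth. Reference: vehicle-treated controls. Organism: strain with a defined alteration affecting DNA damage repair or cell cycle control, treated with compound.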

[14] = NCI Yeast Anticancer Drug Screen. Data for the sgs1 strain (AID 173);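 note: 0% = growth of vehicle-only control cultures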; conditions: S. cerevisiae sgs1 mutant, active compounds read high
Outline: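 Each compound was added to cultures of the altered yeast strain. Growth was recorded, and inhibition was derived by comparison with vehicle controls.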

[15] = NCI Yeast Anticancer Drug Screen. Data for the mlh1 rad18 strain (AID 175); conditions: S. cerevisiae mlh1 rad18 strain growth inhibition, active compounds read high
Outline: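 Genetically defined yeast (DNA repair-deficient) exposed to compounds; growth inhibition determined relative to vehicle.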

[16] = NCI Yeast Anticancer Drug Screen. Data for the rad18 strain (AID 177); conditions: S. cerevisiae rad18 mutant growth inhibition, active compounds read high
Outline: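 Vehicle-treated cultures served as the baseline for scoring compound-induced growth inhibition in DNA-repair-mutant yeast.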

[17] = at 5.0 µM (retest, dose inferred, filed as 0.5)
[18] = at 50.0 µM (retest, dose inferred, filed as 5.0)

## COC1CCC(O)C(/C=C/[N+](=O)[O-])C1 (stereo unspecified)
[1]; at 1.2 µM
  growth inhibition: 27%
[1]; at 3.7 µM
  growth inhibition: 81% (active)
[1]; at 11.0 µM
  growth inhibition: 99% (active)
[1]; at 33.0 µM
  growth inhibition: 99% (active)
[1]; at 100.0 µM
  growth inhibition: 99% (active)
[2]; at 1.2 µM
  growth inhibition: 3%
[2]; at 3.7 µM
  growth inhibition: 18%
[2]; at 11.0 µM
  growth inhibition: 99% (active)
[2]; at 33.0 µM
  growth inhibition: 99% (active)
[2]; at 100.0 µM
  growth inhibition: 99% (active)
[3]; at 1.2 µM
  growth inhibition: 6%
[3]; at 3.7 µM
  growth inhibition: 19%
[3]; at 11.0 µM
  growth inhibition: 56%
[3]; at 33.0 µM
  growth inhibition: 94% (active)
[3]; at 100.0 µM
  growth inhibition: 99% (active)
[4]; at 1.2 µM
  growth inhibition: 8%
[4]; at 3.7 µM
  growth inhibition: 63%
[4]; at 11.0 µM
  growth inhibition: 99% (active)
[4]; at 33.0 µM
  growth inhibition: 100% (active)
[4]; at 100.0 µM
  growth inhibition: 99% (active)
[5]; at 1.2 µM
  growth inhibition: 29%
[5]; at 3.7 µM
  growth inhibition: 83% (active)
[5]; [17]
  growth inhibition: 50%
[5]; at 11.0 µM
  growth inhibition: 99% (active)
[5]; at 33.0 µM
  growth inhibition: 99% (active)
[5]; [18]
  growth inhibition: 99% (active)
[5]; at 50.0 µM
  growth inhibition: 98.7% (active)
[5]; at 100.0 µM
  growth inhibition: 99% (active)
[6]; at 1.2 µM
  growth inhibition: 5%
[6]; at 3.7 µM
  growth inhibition: 42%
[6]; [17]
  growth inhibition: 21%
[6]; at 11.0 µM
  growth inhibition: 100% (active)
[6]; at 33.0 µM
  growth inhibition: 99% (active)
[6]; [18]
  growth inhibition: 100% (active)
[6]; at 50.0 µM
  growth inhibition: 99.6% (active)
[6]; at 100.0 µM
  growth inhibition: 99% (active)
[7]; at 1.2 µM
  growth inhibition: 7%
[7]; at 3.7 µM
  growth inhibition: 42%
[7]; at 11.0 µM
  growth inhibition: 99% (active)
[7]; at 33.0 µM
  growth inhibition: 99% (active)
[7]; at 100.0 µM
  growth inhibition: 99% (active)
[8]; [17]
  growth inhibition: 67%
[8]; [18]
  growth inhibition: 100% (active)
[8]; at 50.0 µM
  growth inhibition: 98.2% (active)
[9]; at 1.2 µM
  growth inhibition: 0%
[9]; at 3.7 µM
  growth inhibition: 15%
[9]; at 11.0 µM
  growth inhibition: 99% (active)
[9]; at 33.0 µM
  growth inhibition: 99% (active)
[9]; at 100.0 µM
  growth inhibition: 99% (active)
[10]; [17]
  growth inhibition: 17%
[10]; [18]
  growth inhibition: 99% (active)
[10]; at 50.0 µM
  growth inhibition: 89.8% (active)
[11]; at 1.2 µM
  growth inhibition: 4%
[11]; at 3.7 µM
  growth inhibition: 32%
[11]; [17]
  growth inhibition: 79% (active)
[11]; at 11.0 µM
  growth inhibition: 99% (active)
[11]; at 33.0 µM
  growth inhibition: 99% (active)
[11]; [18]
  growth inhibition: 100% (active)
[11]; at 50.0 µM
  growth inhibition: 98.7% (active)
[11]; at 100.0 µM
  growth inhibition: 99% (active)
[12]; at 1.2 µM
  growth inhibition: 9%
[12]; at 3.7 µM
  growth inhibition: 66%
[12]; at 11.0 µM
  growth inhibition: 99% (active)
[12]; at 33.0 µM
  growth inhibition: 99% (active)
[12]; at 100.0 µM
  growth inhibition: 99% (active)
[13]; at 1.2 µM
  growth inhibition: 13%
[13]; at 3.7 µM
  growth inhibition: 79% (active)
[13]; at 11.0 µM
  growth inhibition: 99% (active)
[13]; at 33.0 µM
  growth inhibition: 99% (active)
[13]; at 100.0 µM
  growth inhibition: 100% (active)
[14]; at 1.2 µM
  growth inhibition: 13%
[14]; at 3.7 µM
  growth inhibition: 68%
[14]; at 11.0 µM
  growth inhibition: 99% (active)
[14]; at 33.0 µM
  growth inhibition: 99% (active)
[14]; at 100.0 µM
  growth inhibition: 98% (active)
[15]; [17]
  growth inhibition: 79% (active)
[15]; [18]
  growth inhibition: 99% (active)
[15]; at 50.0 µM
  growth inhibition: 98.2% (active)
[16]; at 1.2 µM
  growth inhibition: 12%
[16]; at 3.7 µM
  growth inhibition: 65%
[16]; at 11.0 µM
  growth inhibition: 99% (active)
[16]; at 33.0 µM
  growth inhibition: 99% (active)
[16]; at 100.0 µM
  growth inhibition: 99% (active)

## Cc1ccc(NC(c2ccccc2)c2ccc3cccnc3c2O)cc1 (stereo unspecified)
[1]; at 1.2 µM
  growth inhibition: -1%
[1]; at 3.7 µM
  growth inhibition: 0%
[1]; at 11.0 µM
  growth inhibition: -1%
[1]; at 33.0 µM
  growth inhibition: -1%
[1]; at 100.0 µM
  growth inhibition: -2%
[2]; at 1.2 µM
  growth inhibition: 1%
[2]; at 3.7 µM
  growth inhibition: 4%
[2]; at 11.0 µM
  growth inhibition: 4%
[2]; at 33.0 µM
  growth inhibition: 1%
[2]; at 100.0 µM
  growth inhibition: 1%
[3]; at 1.2 µM
  growth inhibition: -3%
[3]; at 3.7 µM
  growth inhibition: -1%
[3]; at 11.0 µM
  growth inhibition: -4%
[3]; at 33.0 µM
  growth inhibition: -3%
[3]; at 100.0 µM
  growth inhibition: -2%
[4]; at 1.2 µM
  growth inhibition: 0%
[4]; at 3.7 µM
  growth inhibition: 2%
[4]; at 11.0 µM
  growth inhibition: 1%
[4]; at 33.0 µM
  growth inhibition: 2%
[4]; at 100.0 µM
  growth inhibition: 0%
[5]; at 1.2 µM
  growth inhibition: 1%
[5]; at 3.7 µM
  growth inhibition: -2%
[5]; [17]
  growth inhibition: 18%
[5]; at 11.0 µM
  growth inhibition: 6%
[5]; at 33.0 µM
  growth inhibition: -2%
[5]; [18]
  growth inhibition: 29%
[5]; at 50.0 µM
  growth inhibition: 67.1%
[5]; at 100.0 µM
  growth inhibition: -3%
[6]; at 1.2 µM
  growth inhibition: 1%
[6]; at 3.7 µM
  growth inhibition: 2%
[6]; [17]
  growth inhibition: 5%
[6]; at 11.0 µM
  growth inhibition: 1%
[6]; at 33.0 µM
  growth inhibition: 2%
[6]; [18]
  growth inhibition: 6%
[6]; at 50.0 µM
  growth inhibition: 50.6%
[6]; at 100.0 µM
  growth inhibition: 12%
[7]; at 1.2 µM
  growth inhibition: 0%
[7]; at 3.7 µM
  growth inhibition: -1%
[7]; at 11.0 µM
  growth inhibition: 1%
[7]; at 33.0 µM
  growth inhibition: -26%
[7]; at 100.0 µM
  growth inhibition: 2%
[8]; [17]
  growth inhibition: 9%
[8]; [18]
  growth inhibition: 10%
[8]; at 50.0 µM
  growth inhibition: 79.7% (active)
[9]; at 1.2 µM
  growth inhibition: 0%
[9]; at 3.7 µM
  growth inhibition: -1%
[9]; at 11.0 µM
  growth inhibition: 0%
[9]; at 33.0 µM
  growth inhibition: 2%
[9]; at 100.0 µM
  growth inhibition: 5%
[10]; [17]
  growth inhibition: 48%
[10]; [18]
  growth inhibition: 45%
[10]; at 50.0 µM
  growth inhibition: 59.9%
[11]; at 1.2 µM
  growth inhibition: -8%
[11]; at 3.7 µM
  growth inhibition: -1%
[11]; [17]
  growth inhibition: -18%
[11]; at 11.0 µM
  growth inhibition: -31%
[11]; at 33.0 µM
  growth inhibition: 8%
[11]; [18]
  growth inhibition: -3%
[11]; at 50.0 µM
  growth inhibition: 56.5%
[11]; at 100.0 µM
  growth inhibition: 3%
[12]; at 1.2 µM
  growth inhibition: 0%
[12]; at 3.7 µM
  growth inhibition: 1%
[12]; at 11.0 µM
  growth inhibition: -1%
[12]; at 33.0 µM
  growth inhibition: -1%
[12]; at 100.0 µM
  growth inhibition: -2%
[13]; at 1.2 µM
  growth inhibition: 2%
[13]; at 3.7 µM
  growth inhibition: 2%
[13]; at 11.0 µM
  growth inhibition: 3%
[13]; at 33.0 µM
  growth inhibition: -22%
[13]; at 100.0 µM
  growth inhibition: 9%
[14]; at 1.2 µM
  growth inhibition: 2%
[14]; at 3.7 µM
  growth inhibition: 3%
[14]; at 11.0 µM
  growth inhibition: 3%
[14]; at 33.0 µM
  growth inhibition: 0%
[14]; at 100.0 µM
  growth inhibition: -3%
[15]; [17]
  growth inhibition: 5%
[15]; [18]
  growth inhibition: 10%
[15]; at 50.0 µM
  growth inhibition: 33%
[16]; at 1.2 µM
  growth inhibition: -15%
[16]; at 3.7 µM
  growth inhibition: 3%
[16]; at 11.0 µM
  growth inhibition: -10%
[16]; at 33.0 µM
  growth inhibition: -2%
[16]; at 100.0 µM
  growth inhibition: -12%
